Measurements taken from PubChem BioAssay (NCI).
Compounds without any hit were thinned out: in the full panel of roughly 83,000, 20% have a hit.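 A percent growth of 40 corresponds to 60% growth inhibition; 0 means no net growth; -100 means all cells died. Active threshold: below 10.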 Activity calls are given as the source filed them.

Experiments:
Assay in all cases: NCI-60 one-dose screen, 48 h (100 = growth as untreated, 0 = no growth, -100 = all killed)
Details in all cases: 10 µM unless noted
DU-145 prostate = tested on: DU-145 prostate
K-562 leukemia = tested on: K-562 leukemia
MALME-3M melanoma = tested on: MALME-3M melanoma
MDA-MB-231 breast = tested on: MDA-MB-231 breast
RXF 393 renal = tested on: RXF 393 renal
SF-268 CNS = tested on: SF-268 CNS
SF-295 CNS = tested on: SF-295 CNS
SF-539 CNS = tested on: SF-539 CNS
UACC-257 melanoma = tested on: UACC-257 melanoma
M14 melanoma = tested on: M14 melanoma
HCT-15 colon = tested on: HCT-15 colon
HT29 colon = tested on: HT29 colon
SNB-75 CNS = tested on: SNB-75 CNS
SNB-19 CNS = tested on: SNB-19 CNS
PC-3 prostate = tested on: PC-3 prostate
SK-MEL-5 melanoma = tested on: SK-MEL-5 melanoma
UACC-62 melanoma = tested on: UACC-62 melanoma
SK-MEL-28 melanoma = tested on: SK-MEL-28 melanoma
LOX IMVI melanoma = tested on: LOX IMVI melanoma

Measured: growth

O=C(Cn1nnc2ccccc21)N/N=C/c1ccccc1F
inactive: DU-145 prostate 107% | K-562 leukemia 94.3% | MALME-3M melanoma 102% | MDA-MB-231 breast 91.1% | RXF 393 renal 101% | SF-268 CNS 93.9% | SF-295 CNS 111% | SF-539 CNS 102% | UACC-257 melanoma 93% | M14 melanoma 108% | HCT-15 colon 106% | HT29 colon 99.5% | SNB-75 CNS 95.2% | SNB-19 CNS 103% | PC-3 prostate 96% | SK-MEL-5 melanoma 102% | UACC-62 melanoma 88.5% | SK-MEL-28 melanoma 108%

CC(C)=CC(=O)N[C@@H]1CC2CCC3C(CC[C@@]4(C)C3CC[C@@H]4C(C)N(C)C)[C@@]2(C)C[C@@H]1O (some centres undefined)
active: K-562 leukemia -17.1% | SF-539 CNS -19.5% | HCT-15 colon 2.93% | HT29 colon -4.96% | SK-MEL-28 melanoma -28%
inactive: DU-145 prostate 74.1% | MALME-3M melanoma 32.3% | MDA-MB-231 breast 74.6% | RXF 393 renal 20.6% | SF-268 CNS 32.3% | SF-295 CNS 11.1% | UACC-257 melanoma 31.2% | M14 melanoma 47.3% | SNB-75 CNS 56.1% | SNB-19 CNS 86.3% | PC-3 prostate 44.6% | SK-MEL-5 melanoma 10.1% | UACC-62 melanoma 44.6%

COc1ccc(-c2oc(=O)ccc2-c2cc(OC)c(OC)c(OC)c2)cc1O
inactive: MALME-3M melanoma 37.8% | MDA-MB-231 breast 38.6% | SF-268 CNS 24.9% | UACC-257 melanoma 47.3% | HCT-15 colon 27.1% | SNB-19 CNS 22.9% | PC-3 prostate 38.1% | SK-MEL-5 melanoma 12.1% | UACC-62 melanoma 21.1% | LOX IMVI melanoma 44.4% | SK-MEL-28 melanoma 39.3%
active: DU-145 prostate 6.81% | K-562 leukemia -9.26% | RXF 393 renal -38.7% | SF-295 CNS -17.8% | SF-539 CNS -13.7% | M14 melanoma -62.5% | HT29 colon 3.93% | SNB-75 CNS -1.81%

C=CCCC(=O)N1C=CC(=O)[C@H](O)[C@@H]1/C=C/c1ccccc1
active: M14 melanoma -19.8% [100 µM] | SK-MEL-5 melanoma 0.433% [100 µM]
inactive: DU-145 prostate 35.7% [100 µM] | K-562 leukemia 26.3% [100 µM] | MALME-3M melanoma 89.3% [100 µM] | MDA-MB-231 breast 52.3% [100 µM] | RXF 393 renal 78.9% [100 µM] | SF-268 CNS 35.9% [100 µM] | SF-295 CNS 33.4% [100 µM] | SF-539 CNS 19.2% [100 µM] | UACC-257 melanoma 64.9% [100 µM] | HCT-15 colon 36.5% [100 µM] | HT29 colon 39.4% [100 µM] | SNB-75 CNS 85% [100 µM] | SNB-19 CNS 44.5% [100 µM] | PC-3 prostate 51.2% [100 µM] | UACC-62 melanoma 27.8% [100 µM] | LOX IMVI melanoma 27.9% [100 µM] | SK-MEL-28 melanoma 53.7% [100 µM]

COc1cc(/C=C/c2cc(/C=C/c3ccc(O)c(OC)c3)n(C(=O)Nc3ccc(F)cc3)n2)ccc1O
inactive: MDA-MB-231 breast 33.6% | SF-268 CNS 20.1% | UACC-257 melanoma 13.7% | HCT-15 colon 10.6% | SNB-75 CNS 26.9% | SNB-19 CNS 20.2% | SK-MEL-28 melanoma 16.7%
active: DU-145 prostate 6.78% | K-562 leukemia 0.22% | MALME-3M melanoma 9.15% | RXF 393 renal -43.8% | SF-295 CNS -21.6% | SF-539 CNS 3.68% | M14 melanoma 2.69% | HT29 colon -41.8% | PC-3 prostate 9.01% | SK-MEL-5 melanoma -8.36% | UACC-62 melanoma 2.01% | LOX IMVI melanoma 4%

Cc1cc(C)c(-c2c(O)c(Br)c(-c3c(C)cc(C)c(Br)c3C)c(O)c2Br)c(C)c1Br
active: MALME-3M melanoma -6.91% | MDA-MB-231 breast -42.5% | RXF 393 renal -48.7% | SF-295 CNS -10.2% | UACC-257 melanoma -19% | HT29 colon 2.43% | SK-MEL-5 melanoma 1.69% | LOX IMVI melanoma -26%
inactive: DU-145 prostate 33.4% | K-562 leukemia 15.2% | SF-268 CNS 31% | SF-539 CNS 22.3% | M14 melanoma 29.6% | HCT-15 colon 10.2% | SNB-75 CNS 33.4% | SNB-19 CNS 47.5% | PC-3 prostate 27.7% | SK-MEL-28 melanoma 49.1%

COc1ccc(/C=C/C(=O)c2ccc(NC(=O)CSc3nnc(-c4cc(-c5ccccc5)nc5ccccc45)n3-c3ccccc3)cc2)cc1
inactive: DU-145 prostate 94.9% | K-562 leukemia 88.8% | MALME-3M melanoma 98% | MDA-MB-231 breast 87.3% | RXF 393 renal 103% | SF-268 CNS 98.3% | SF-295 CNS 103% | SF-539 CNS 97.8% | UACC-257 melanoma 105% | M14 melanoma 99% | HCT-15 colon 92.5% | HT29 colon 98.1% | SNB-75 CNS 100% | SNB-19 CNS 101% | PC-3 prostate 89.9% | SK-MEL-5 melanoma 97.5% | UACC-62 melanoma 87.3% | LOX IMVI melanoma 96.5% | SK-MEL-28 melanoma 98.4%

CNC(=O)c1cc(Oc2ccc3nc(NC(=O)Nc4ccc(Cl)c(Cl)c4)sc3c2)ccn1
active: MALME-3M melanoma -5.7% | SF-295 CNS -0.659% | M14 melanoma 1.23% | SNB-75 CNS -38.3% | PC-3 prostate -24.7% | LOX IMVI melanoma -91.9%
inactive: DU-145 prostate 35.3% | K-562 leukemia 62.5% | MDA-MB-231 breast 39.5% | RXF 393 renal 88.6% | SF-268 CNS 11.9% | SF-539 CNS 22.5% | UACC-257 melanoma 74.7% | HCT-15 colon 55% | HT29 colon 36.4% | SNB-19 CNS 74.9% | SK-MEL-5 melanoma 72.7% | UACC-62 melanoma 75.8% | SK-MEL-28 melanoma 41.4%
